# MOR-DOR inv ag: inverse agonists of human mu-delta opioid receptor heterodimerization; P35372+P41143; 0.21% of 340,000 active; inhibition, % at 9.3 µM; cell-based MOR-DOR heterodimer luminescence, inverse agonism; in the data active = inhibition above about 22%, passing the limit was not always enough;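 also: 0% = cells with DMSO and 100% = wells without cells with DMSO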
# Target sequence (P35372 whole entry, looked up): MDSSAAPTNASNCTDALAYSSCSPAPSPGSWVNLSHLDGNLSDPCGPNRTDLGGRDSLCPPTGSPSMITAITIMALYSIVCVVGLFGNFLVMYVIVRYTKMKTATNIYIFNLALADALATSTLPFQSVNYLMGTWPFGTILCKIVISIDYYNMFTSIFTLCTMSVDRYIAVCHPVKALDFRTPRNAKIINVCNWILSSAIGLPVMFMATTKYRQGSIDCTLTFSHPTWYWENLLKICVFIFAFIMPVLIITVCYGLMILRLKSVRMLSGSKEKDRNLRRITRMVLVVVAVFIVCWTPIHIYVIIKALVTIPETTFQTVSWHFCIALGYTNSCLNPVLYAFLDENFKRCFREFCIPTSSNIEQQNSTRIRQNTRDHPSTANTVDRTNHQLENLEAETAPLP
# Target sequence (P41143 whole entry, looked up): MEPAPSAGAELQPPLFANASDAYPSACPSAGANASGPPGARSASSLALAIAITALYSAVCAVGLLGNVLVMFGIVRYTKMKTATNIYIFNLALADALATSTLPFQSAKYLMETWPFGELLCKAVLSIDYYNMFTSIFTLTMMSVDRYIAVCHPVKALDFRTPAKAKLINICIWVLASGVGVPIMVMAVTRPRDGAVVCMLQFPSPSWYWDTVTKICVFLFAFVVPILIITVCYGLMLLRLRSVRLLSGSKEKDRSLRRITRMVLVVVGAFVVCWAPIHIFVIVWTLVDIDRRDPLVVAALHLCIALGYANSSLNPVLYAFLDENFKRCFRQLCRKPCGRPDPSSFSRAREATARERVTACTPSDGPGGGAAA
# HTR5A inv ag: counter-screen for OPRM1-OPRD1 inverse agonists: human HTR5A inverse agonism; P47898; HTR5A cell line, luminescence; inhibition, % at 9.3 µM; 0.083% of 340,000 active; in the data active = inhibition mostly above about 23%, no sharp cut-off; inactive = mostly below about 18%;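 also: 0% = cells with DMSO and 100% = no-cell wells with DMSO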
# MOR-DOR ag: OPRM1-OPRD1 heterodimerization agonism; activation, % at 9.3 µM; P35372+P41143; 0.3% of 340,000 active; cells, luminescence;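 also: 0% = vehicle-treated cells and 100% = reference agonist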
# HTR5A ag ctr: activates human HTR5A in OPRM1-OPRD1 agonist counter-screen; HTR5A agonist assay, luminescence, cell-based; P47898; 0.61% of 340,000 active; AID 504692; activation, % at 9.3 µM; in the data active = activation mostly above about 9.5%, no sharp cut-off; inactive = mostly below about 7.6%;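 also: 0% = cells with vehicle only and 100% = reference agonist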
# OPRM1-D1 ag cf: confirmation of human OPRM1-OPRD1 heterodimerization agonists | shares compounds with MOR-DOR ag | 45% of 830 active | activation, % at 9.3 µM | cells, MOR-DOR heterodimerization, luminescence complementation;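 also: 0% = vehicle-treated cells and 100% = reference agonist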
# HTR5A ag ctr2: counter-screen for OPRM1-OPRD1 agonists: human HTR5A agonism | shares compounds with MOR-DOR ag | HTR5A agonist counterscreen, cell luminescence | activation, % at 9.3 µM | 8% of 830 active | AID 504905; in the data active = activation above about 17%;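 also: 0% = vehicle-treated cells and 100% = reference agonist response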
# * hit, by the source's call; i = inactive; x = no result shown. A selection: hits, their analogues and other compounds. The true share with any hit is near 1.1%. Rule as the data show it, unless noted: active = activation above about 18%; inactive = the rest.
SMILES,MOR-DOR inv ag,HTR5A inv ag,MOR-DOR ag,HTR5A ag ctr,OPRM1-D1 ag cf,HTR5A ag ctr2
CCOC(=O)C(=O)/C(C#N)=C/Nc1ccccc1,14.8,13.2,-3.0,-6.0,x,x
O=C(NC(=S)N1CCCCC1c1cccnc1)c1ccc(Br)cc1 (centres undefined),3.9,3.7,-0.8,3.2,x,x
O=C(Nc1ccc(Cl)cc1Cl)c1cccc(N2C(=O)C=CC2=O)c1,-11.7,-36.4,2.4,12.3,x,x
COc1ccc(C(=O)CC2OC(=O)c3c2ccc(OC)c3OC)cc1 (centres undefined),-4.9,-39.9,0.8,12.7*,x,x
O=C(COC(=O)C1CC1)Nc1ccc(Cl)cc1Cl,-10.9,5.5,2.5,-2.2,x,x
Cc1cc(C)cc(CC(Cc2nc3ccccc3[nH]2)c2nc3ccccc3[nH]2)c1 (centres undefined),-375.6,-15.5,66.1*,-8.0,-0.2,-1.7
C/C(=N/NS(=O)(=O)c1cccc([N+](=O)[O-])c1)c1c[nH]c2ccccc12,-2.7,-31.7,0.5,8.6,x,x
C=CCn1c(SCC(=O)NNC(=O)Nc2ccc(C)cc2)nnc1-c1ccccc1,8.3,-12.8,-1.6,-0.9,x,x
COc1ccc(N2C(=S)N=C(Nc3ccccc3)C23CCCCC3)cc1,-151.5,-5.2,28.9*,0.0,16.1,4.9
COc1ccc(C(CNC(=O)Cc2ccc3ccccc3c2)N(C)C)cc1 (centres undefined),-296.2,-20.4,36.7*,6.9,0.4,-1.2
CCCCOC(=O)C1=C(C)NC(=O)NC1c1ccccc1 (centres undefined),8.4,-11.0,-1.8,3.0,x,x
Cc1ccc(-c2nnn(CC(=O)Nc3ccc(S(=O)(=O)N4CCC(C)CC4)cc3)n2)cc1,-229.6,-65.3,46.6*,15.1*,26.0*,8.2
COc1cccc(N2CCN(c3ncnc4c3cnn4-c3ccc(C)cc3C)CC2)c1,-129.9,4.4,23.4*,-1.7,27.3*,15.2
CN1CCN(c2ccc(NC(=O)c3ccc(-c4ccc(Cl)cc4)o3)cc2)CC1,i,-31.4,305.8*,8.6,19.5*,-1.7
CN1CCN(C(c2ccc(Cl)cc2)c2cc(Cl)c3cccnc3c2O)CC1 (centres undefined),-58.7,-9.4,10.5,3.9,x,x
CC1(C)C(c2ccccc2)=NC(c2ccccc2)N1O (centres undefined),17.7,-22.8,-3.5,-2.6,x,x
COCCn1c(C)cc(/C=C2\NC(=S)N(C)C2=O)c1C,5.0,2.5,-0.7,-0.9,x,x
Cc1ccc(OCCOc2ccc(Br)cc2/C=N\NC(N)=O)cc1,-97.8,-20.1,19.8*,8.4,1.2,70.9*
COc1ccc(C2C(C#N)=C(N)N(c3sc4c(c3C#N)CCCC4)C3=C2C(=O)CC(C)(C)C3)cc1OC (centres undefined),-142.9,-5.2,22.9*,1.4,30.6*,25.2*
CCc1ccc2nc(N(CCCN(C)C)C(=O)c3ccc(S(=O)(=O)N(C)C4CCCCC4)cc3)sc2c1,-105.7,-24.8,19.1*,2.4,50.3*,3.0
COc1ccc(-c2nn(-c3ccccc3C)cc2CNCc2cccnc2)cc1F,-328.3,18.8,72.2*,-4.0,134.1*,5.3
C=CCC[C@H](Cc1ccc(F)cc1)C(=O)OC[C@@H](NC(=O)[C@@H](CC=C)CC(=O)N(CCO)Cc1ccccc1)C(C)(C)C,-28.1,-33.2,4.6,0.7,x,x
Fc1ccccc1COc1ccc(Br)cc1CNCc1cccnc1,1.1,11.0,-0.2,-3.4,x,x
O=C(Cn1c(-c2ccccc2)c[n+]2ccsc12)c1ccc(Br)cc1,i,-12.0,170.9*,4.5,2.8,-1.4
CCOC(=O)C1(Cc2ccccc2)CCN(Cc2cccn2-c2nccs2)CC1,-192.2,5.3,26.6*,-2.0,224.2*,6.1
SMILES,MOR-DOR inv ag,HTR5A inv ag,MOR-DOR ag,HTR5A ag ctr,OPRM1-D1 ag cf,HTR5A ag ctr2
COC(=O)c1cc2c(n1S(=O)(=O)c1ccc(C)cc1)C(=O)C(=O)c1[nH]cc(C(=O)OCc3ccccc3)c1-2,-92.2,-19.0,21.1*,4.9,72.9*,11.6
O=C(/C=C/c1cccnc1)c1ccc(F)c(F)c1,9.0,-4.0,-1.7,1.4,x,x
CSc1cccc(NC(=O)CSc2ccc(C)cc2)c1,-31.2,33.7,6.2,2.1,x,x
Cc1cc(Cl)ccc1OCC(=O)N[C@@H](Cc1ccccc1)c1nc2ccccc2[nH]1,-128.1,-25.0,24.1*,5.7,44.2*,2.4
COc1ccc(CNC(=O)c2cc(=O)c3cc(C)c(C)cc3o2)cc1,8.6,-35.6,-1.9,10.1*,x,x
Cc1ccccc1/C=N/Nc1ccnc2cc(Cl)ccc12,-128.7,-13.8,21.4*,5.1,22.2*,9.0
COc1ccc([C@H]2CC(=O)C=C(c3c(C)cc(C)cc3C)C2)cc1,-153.6,-25.2,26.6*,-0.8,-0.1,3.5
O=C(COc1cccc2ccccc12)Nc1cc(Cl)ccc1C(=O)O,14.1,-27.1,-2.5,7.4,x,x
O=C(COc1ccc2ccc(=O)oc2c1)Nc1c(Cl)cccc1C(F)(F)F,13.9,-0.8,-2.6,-0.5,x,x
Cc1ccc2nc(Cl)c3cc(C(=O)N(CCN(C)C)Cc4ccco4)sc3c2c1,-156.1,3.4,31.6*,-1.4,0.6,3.0
CN(C)CCCN(C(=O)c1ccc(Br)s1)c1nc2cc3c(cc2s1)OCCO3,-183.4,-1.6,35.3*,0.7,92.5*,0.1
Cc1ccc(NC(=O)COC(=O)[C@@H]2CC(O)CN2S(=O)(=O)c2ccc3c(c2)OCCO3)cc1 (some centres undefined),8.7,4.9,-2.1,-2.0,x,x
CCOC(=O)c1c(C)[nH]c(O)c1C=Nc1ccc(Cl)cc1,-235.6,8.2,38.7*,-3.1,13.5,1.5
O=c1nc(-c2ccccc2)c2cc(SC(F)F)ccc2[nH]1,0.7,-3.4,-0.1,0.9,x,x
Cc1ccccc1OCc1nc(-c2ccc(NC(=O)c3ccc4c(c3)OCO4)cc2)no1,-87.8,-26.3,20.9*,10.5,0.8,1.5
O=C(COc1ccccc1)N[C@@H]1c2ccccc2CC[C@H]1OCc1ccccc1,-11.4,-1.3,2.4,0.3,x,x
CN(Cc1ccccc1)C1CCNCC1,19.6,-23.2,-4.0,6.2,x,x
CCOc1ccc(C(=O)NCCCN2CCOCC2)cc1OCC,-0.2,-0.8,0.1,0.3,x,x
O=C(C1=C(O)C(=O)N(CCN2CCOCC2)C1c1ccc(F)cc1)c1cc2ccccc2o1 (centres undefined),10.1,-3.3,-1.9,0.8,x,x
CCOC(=O)C1=C(CN2CC(C)CC(C)C2)NC(=O)NC1c1ccc2c(c1)OCO2 (centres undefined),-136.5,25.8,26.2*,-3.4,24.2*,4.9
Cc1cc(C)c(-c2c(O)c3c(n(C)c2=O)CC(C)(C)CC3=O)c(C)c1,4.0,6.4,-0.7,-2.4,x,x
CCOc1cc(C2c3c(oc4ccccc4c3=O)C(=O)N2c2nccs2)ccc1O (centres undefined),-124.7,-32.5,24.5*,-3.8,0.9,2.5
CC(=O)C1CCC2C3CC=C4CC(SC(=N)N)CCC4(C)C3CCC12C (centres undefined),-184.6,-19.4,42.2*,5.1,79.0*,4.7
CCc1ccc2c(CC(=O)Nc3cccc(S(=O)(=O)N4CCOCC4)c3)coc2c1,3.5,-7.7,-0.8,3.1,x,x

# Bioassay records: PubChem BioAssay, The Scripps Research Institute Molecular Screening Center
